The campaign covered roughly 1,900 compounds. About 40 (2%) showed an effect of 50% or more. Many of the other results were omitted from the sample, so strong results are more common in it than they were. Residues, ends and D or L forms follow the SMILES beside them.
Molecular target: human SGLT1 (hSGLT1) (human, UniProt P13866)
Test: primary screen, percent of control activity; higher = less effect of the substance
Design: single well
Conditions: 50 µM
Description: Two days before the assay, CHO‐wild type and CHO‐hSGLT1 cells were seeded in maintenance medium at 25 000 cells/well in clear‐bottom black 96‐well cell culture plates. Before the assay, cells were washed 3 times with 150 μL/well D‐glucose free DMEM with 0.3% (w/v) BSA. Library compounds at 50 μmol/L (singlicate) prepared in D‐glucose free DMEM with 160 μmol/L 1‐NBD‐glucose and 0.3% (w/v) BSA and negative controls (triplicate) were added at 100 μL/well and placed in a humidified incubator at 37°C with 5% CO2 for 90 minutes. Next, cells were washed 3 times with DMEM with 0.3% (w/v) BSA (150 μL/well). Care was taken to remove all medium after the last wash. Finally, 1‐NBD‐glucose was extracted from the cells by adding 10 μL/well isopropanol and orbital shaking for 5 minutes at 600 rpm, followed by incubation in the dark for 30 minutes. Fluorescence was measured on a Tecan Infinite M200 Microplate Reader (Tecan, Männedorf, Switzerland) with excitation at 445 nm and emission at 525 nm. The amount of 1‐NBD‐glucose taken up by the CHO‐wild type or CHO‐hSGLT1 cells in the presence or absence of test compounds was interpolated from 1‐NBD‐glucose calibration standards. The background uptake by CHO‐wild type was subtracted from the uptake by CHO‐hSGLT1. Background corrected uptake with test compound was expressed as a percentage of corrected uptake without test compound.

Sequence of human SGLT1 (hSGLT1) (P13866 whole entry, looked up): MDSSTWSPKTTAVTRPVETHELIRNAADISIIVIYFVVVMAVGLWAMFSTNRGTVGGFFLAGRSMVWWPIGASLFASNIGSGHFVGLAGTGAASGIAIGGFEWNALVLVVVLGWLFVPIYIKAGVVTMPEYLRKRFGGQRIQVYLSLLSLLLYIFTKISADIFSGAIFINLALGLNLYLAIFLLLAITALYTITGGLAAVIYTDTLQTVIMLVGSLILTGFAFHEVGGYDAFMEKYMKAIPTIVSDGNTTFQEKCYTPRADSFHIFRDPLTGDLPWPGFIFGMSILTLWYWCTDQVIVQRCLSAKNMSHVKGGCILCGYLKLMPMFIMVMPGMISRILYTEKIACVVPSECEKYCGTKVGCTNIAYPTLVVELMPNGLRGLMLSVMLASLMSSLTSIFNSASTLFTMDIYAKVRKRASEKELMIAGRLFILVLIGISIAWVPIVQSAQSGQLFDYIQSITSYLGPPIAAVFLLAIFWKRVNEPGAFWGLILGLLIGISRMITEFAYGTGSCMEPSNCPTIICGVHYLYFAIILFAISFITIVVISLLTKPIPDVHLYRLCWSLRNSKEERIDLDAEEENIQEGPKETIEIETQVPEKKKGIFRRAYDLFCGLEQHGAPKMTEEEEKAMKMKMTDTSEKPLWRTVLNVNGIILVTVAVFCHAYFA

Structure (SMILES)	NORMALIZED SGLT1 ACTIVITY (%)
C=C1C(C2(C)C=CC(=O)C(C)(C)C2CC(=O)OC)CC[C@@]2(C)[C@H](c3ccoc3)OC(=O)C3OC132 (stereo partly shown)	86
COc1ccc(C[C@H](N)C(=O)N[C@@H]2[C@@H](CO)OC(n3cnc4c(N(C)C)ncnc43)[C@@H]2O)cc1.Cl.Cl (stereo partly shown)	116
CC(C)=CCC[C@](C)(O)C1CC=C(C)CC1 (stereo partly shown)	99
O=C(O)c1cc(O)c2ccccc2n1	97
Oc1c(Br)cc(Br)c2cccnc12	50
O=C([O-])CF.[Na+]	96
CN(C)CCC=C1c2ccccc2C=Cc2ccccc21.Cl	50
CC(CN1c2ccccc2Sc2ccccc21)N(C)C.Cl (stereo not shown)	87
CN1CCC(=C2c3ccccc3Sc3ccccc32)CC1.O=C(O)/C=C\C(=O)O	36
CC(CCc1ccccc1)NCC(O)c1ccc(O)c(C(N)=O)c1.Cl (stereo not shown)	76
CNC(=O)O/N=C(/C)SC	76
N#Cc1ccc2c(c1)N(CCCN1CCC(O)CC1)c1ccccc1S2	75
CCN(CC)CC(=O)Nc1c(C)cccc1C.Cl	72
ClC1=C(Cl)C2(Cl)C3C4CC(C5OC45)C3C1(Cl)C2(Cl)Cl (stereo not shown)	136
C=Cc1c(C)c2[n]3c1C=c1c(C)c(CC)c4[n]1[Cu]31[n]3c(c(C)c5c3C(=c3c(CCC(=O)[O-])c(C)c([n]31)=C2)C(C(=O)[O-])C5=O)C=4.[Na+].[Na+] (stereo not shown)	94
C[C@@H]1CC[C@@]2(NC1)O[C@H]1C[C@H]3C4CC=C5C[C@@H](O)CC[C@]5(C)C4CC[C@]3(C)C1[C@@H]2C (stereo partly shown)	109
CC(=O)CC1CCCCN1.Cl (stereo not shown)	86
CCCCCCCCCCCCCCCC[N+](C)(C)C.[Br-]	19
CCCCC1C(=O)N(c2ccccc2)N(c2ccc(O)cc2)C1=O (stereo not shown)	109
CC1=CC(=O)C2=C(C)CC[C@@H]3[C@H](OC(=O)[C@H]3C)[C@@H]12	109

Structure (SMILES)	NORMALIZED SGLT1 ACTIVITY (%)
Oc1cc(O)cc(/C=C/c2ccccc2)c1	39
C[n+]1c2cc(N)ccc2cc2ccc(N)cc21.[Cl-]	169
Cc1cc(O)c2c(c1)C(=O)c1cc(O)cc(O)c1C2=O	118
CN[C@@H]1[C@@H](O)C(OC2[C@@H](N)C[C@@H](N)[C@H](O[C@H]3O[C@H](C(C)O)[C@@H](O)[C@H](O)[C@H]3N)[C@H]2O)OC[C@]1(C)O.O=S(=O)(O)O.O=S(=O)(O)O (stereo partly shown)	82
COC(=O)[C@H]1[C@H]2C[C@H]3c4[nH]c5ccccc5c4CCN3C[C@H]2CC[C@@H]1O.Cl	110
CN1CCN(CC/C=C2/c3ccccc3Sc3ccc(S(=O)(=O)N(C)C)cc32)CC1	116
CCCCCNC(=N)N/N=C/c1c[nH]c2ccc(OC)cc12.O=C(O)/C=C\C(=O)O	141
Cc1cc(C2CCCCC2)n(O)c(=O)c1.NCCO	182
N[C@@H](Cc1ccccc1)C(=O)N[C@@H](Cc1ccc(O)cc1)C(=O)O (H-Phe-Tyr-OH)	112
CCCCCCCCCCCCCCCCOP(=O)([O-])OCC[N+](C)(C)C	79
C[C@H]1[C@H](C)CC[C@]2(C(=O)O)CC[C@]3(C)C(=CC[C@@H]4[C@@]5(C)CC[C@H](O)C(C)(C)[C@@H]5CC[C@]43C)[C@H]12	84
O=C(Cc1ccccc1)NO	95
COc1ccc2ccc(=O)oc2c1	130
CC(NCCC(c1ccccc1)c1ccccc1)c1ccccc1.Cl (stereo not shown)	48
O=C1CN(/N=C/c2ccc([N+](=O)[O-])o2)C(=O)N1	159
Oc1ccc(Cl)c2cccnc12	208
CCCCCCc1ccc(O)cc1O.Nc1c2ccccc2nc2ccccc12	383
CC(=O)O[C@@H]1C[C@@]2(C)[C@H](c3ccoc3)C[C@H]3O[C@]32[C@]2(C)C(=O)C(O)=C3C(C)(C)C(=O)C=C[C@]3(C)C12 (stereo partly shown)	104
Cc1cccc(C)c1NC(=O)C1CCCCN1C.Cl (stereo not shown)	83
CC(=O)O[C@H]1CC[C@@]2(C)C(CC[C@]3(C)C2C(=O)C=C2C4[C@@H](C)[C@H](C)CC[C@]4(C(=O)O)CC[C@]23C)C1(C)C (stereo partly shown)	37

Structure (SMILES)	NORMALIZED SGLT1 ACTIVITY (%)
CC(=O)O[C@@H]1CC[C@@]2(C)C(CC[C@]3(C)C2CC=C2C4CC(C)(C)CC[C@]4(C(=O)O)CC[C@]23C)C1(C)C (stereo partly shown)	141
Oc1c(I)cc(I)c2cccnc12	97
COc1cc2c(cc1OC)C1C(=O)c3c(O)cc4c(c3OC1CO2)C=CC(C)(C)O4 (stereo not shown)	283
CCCCC1=NC2(CCCC2)C(=O)N1Cc1ccc(-c2ccccc2-c2nnn[nH]2)cc1	117
CC(C)=CCOc1c2occc2cc2ccc(=O)oc12	161
O=C(O)Cc1nn(Cc2ccc(Br)cc2F)c(=O)c2ccccc12	180
Cc1ccc(O)c(C(CCN(C(C)C)C(C)C)c2ccccc2)c1.O=C(O)C(O)C(O)C(=O)O (stereo not shown)	78
CNC[C@@H](O)c1ccc(O)c(O)c1.O=C(O)C(O)C(O)C(=O)O	105
CCS(=O)(=O)CCn1c([N+](=O)[O-])cnc1C	123
C#CCN(C)Cc1ccccc1.Cl	134
O=[N+]([O-])O[C@H]1CO[C@H]2[C@@H]1OC[C@H]2O[N+](=O)[O-]	100
CC(C)=CCCC1(C)C=Cc2c(O)c3c(c(CC=C(C)C)c2O1)OC12C(=CC4CC1C(C)(C)OC2(C/C=C(/C)C(=O)O)C4O)C3=O (stereo not shown)	174
Cn1c(=O)[nH]c2ncn(C)c2c1=O	164
N[C@H](C(=O)O)[C@@H]1CC(Cl)=NO1	89
CC(C)=CCCC1(C)C=Cc2c(O)c3c(c(CC=C(C)C)c2O1)OC12C(=CCCC1C(C)(C)O[C@@]2(C/C=C(\C)C(=O)O)C(=O)O)C3=O (stereo partly shown)	39
Cl.Cl.NCCc1c[nH]cn1	140
CN(C)CCCN1c2ccccc2Sc2ccc(Cl)cc21	60
CC(C)CCCC(C)C1CCC2C3CC(=O)[C@H]4C[C@@H](O)CC[C@]4(C)C3CC[C@]12C (stereo partly shown)	107
